# From the supplement of paper PMC8728848
# This excerpt belongs to a sample that is enriched for the strongest signals.
# B1: AAL (Aleuria aurantia) (protein)
# chain: MPTEFLYTSKIAAISWAATGGRQQRVYFQDLNGKIREAQRGGDNPWTGGSSQNVIGEAKLFSPLAAVTWKSAQGIQIRVYCVNKDNILSEFVYDGSKWITGQLGSVGVKVGSNSKLAALQWGGSESAPPNIRVYYQKSNGSGSSIHEYVWSGKWTAGASFGSTVPGTGIGATAIGPGRLRIYYQATDNKIREHCWDSNSWYVGGFSASASAGVSIAAISWGSTPQIRVYWQKGREELYEAAYGGSWNTPGQIKDASRPTPSLPDTFIAANSSGNIDISVFFQASGVSLQQWQWISGKGWSIGAVVPTGTPAGW
# B2: CD23 (Homo sapiens) (protein)
# chain: MELQVSSGFVCNTCPEKWINFQRKCYYFGKGTKQWVHARYACDDMEGQLVSIHSPEEQDFLTKRASHTGSWIGLRNLDLKGEFIWVDGSHVDYSNWAPGEPTSRSQSEDCVMMRGSGRWNDAFCDRKLGAWVCDRLATCTPPASEGSAESMGPDSRPDPDGRLPTPSAPLHS
# Assays:
# Experiment in all cases: glycan array binding signal (z-score within array); higher = stronger binding
# Fuc(a1-2)Gal = settings: glycan notation: IUPAC condensed, linker removed
# Outline: (§1)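 From the Consortium for Functional Glycomics database, 3228 arrays were curated, keeping only those whose protein sequence was available. Binding is given as a within-array Z-score averaged across arrays sharing a protein sequence and across linkers. Negative Z-scores can be read as non-binding.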
# [1] = target: Fuc(a1-2)Gal(b1-3)GlcNAc(b1-3)GalNAc; settings: glycan notation: IUPAC condensed, linker removed; mutation: N224Q
# Outline: as §1
# [2] = target: Fuc(a1-2)Gal(b1-3)[Fuc(a1-4)]GlcNAc(b1-2)Man(a1-3)[Fuc(a1-2)Gal(b1-3)[Fuc(a1-4)]GlcNAc(b1-2)Man(a1-6)]Man(b1-4)GlcNAc(b1-4)[Fuc(a1-6)]GlcNAc(b1-4)[Fuc(a1-6)]GlcNAc; settings: glycan notation: IUPAC condensed, linker removed; mutation: N224Q
# Outline: as §1
# Fuc(a1-2)Gal(b1-4)Glc6S = settings: glycan notation: IUPAC condensed, linker removed
# Outline: as §1
# [3] = target: Fuc(a1-2)Gal(b1-4)GlcNAc(b1-3)Gal(b1-4)GlcNAc(b1-2)Man(a1-3)[Fuc(a1-2)Gal(b1-4)GlcNAc(b1-3)Gal(b1-4)GlcNAc(b1-2)Man(a1-6)]Man(b1-4)GlcNAc(b1-4)GlcNAc; settings: glycan notation: IUPAC condensed, linker removed; mutation: N224Q
# Outline: as §1
# [4] = target: Fuc(a1-2)Gal(b1-4)[Fuc(a1-3)]GlcNAc; settings: glycan notation: IUPAC condensed, linker removed; mutation: N224Q
# Outline: as §1
# [5] = target: Fuc(a1-2)Gal(b1-4)[Fuc(a1-3)]GlcNAc(b1-3)Gal(b1-4)[Fuc(a1-3)]GlcNAc; settings: glycan notation: IUPAC condensed, linker removed; mutation: N224Q
# Outline: as §1
# [6] = target: Fuc(a1-2)Gal(b1-4)[Fuc(a1-3)]GlcNAc(b1-3)Gal(b1-4)[Fuc(a1-3)]GlcNAc(b1-3)Gal(b1-4)[Fuc(a1-3)]GlcNAc; settings: glycan notation: IUPAC condensed, linker removed
# Outline: as §1
# Fuc(a1-2)Gal6S(b1-4)Glc = settings: glycan notation: IUPAC condensed, linker removed; mutation: N224Q
# Outline: as §1
# [7] = target: Fuc(a1-2)[Gal(a1-3)]Gal(b1-4)GlcNAc(b1-2)Man; settings: glycan notation: IUPAC condensed, linker removed; mutation: N224Q
# Outline: as §1
# [8] = target: Fuc(a1-2)[Gal(a1-3)]Gal(b1-4)GlcNAc(b1-2)Man(a1-3)[Fuc(a1-2)[Gal(a1-3)]Gal(b1-4)GlcNAc(b1-2)Man(a1-6)]Man(b1-4)GlcNAc(b1-4)[Fuc(a1-6)]GlcNAc; settings: glycan notation: IUPAC condensed, linker removed; mutation: N224Q
# Outline: as §1
# [9] = target: Fuc(a1-2)[Gal(a1-4)]Gal(b1-4)GlcNAc; settings: glycan notation: IUPAC condensed, linker removed; mutation: N224Q
# Outline: as §1
# [10] = target: Fuc(a1-2)[GalNAc(a1-3)]Gal; settings: glycan notation: IUPAC condensed, linker removed; mutation: N224Q
# Outline: as §1
# [11] = target: Fuc(a1-2)[GalNAc(a1-3)]Gal(b1-4)Glc; settings: glycan notation: IUPAC condensed, linker removed; mutation: N224Q
# Outline: as §1
# [12] = target: Fuc(a1-2)[GalNAc(a1-3)]Gal(b1-4)GlcNAc(b1-3)GalNAc; settings: glycan notation: IUPAC condensed, linker removed; mutation: N224Q
# Outline: as §1
# [13] = target: Fuc(a1-2)[GalNAc(a1-4)]Gal(b1-4)GlcNAc; settings: glycan notation: IUPAC condensed, linker removed; mutation: N224Q
# Outline: as §1
# Fuc(a1-3)GlcNAc = settings: glycan notation: IUPAC condensed, linker removed
# Outline: as §1
# [14] = target: Fuc(a1-3)[Gal(b1-4)]GlcNAc(b1-2)Man; settings: glycan notation: IUPAC condensed, linker removed; mutation: N224Q
# Outline: as §1
# [15] = target: Fuc(a1-3)[Gal(b1-4)]GlcNAc(b1-3)Gal(b1-4)[Fuc(a1-3)]GlcNAc; settings: glycan notation: IUPAC condensed, linker removed; mutation: N224Q
# Outline: as §1
# [16] = target: Fuc(a1-3)[Gal(b1-4)]GlcNAc(b1-6)[Gal(b1-3)GlcNAc(b1-3)]Gal(b1-4)Glc; settings: glycan notation: IUPAC condensed, linker removed; mutation: N224Q
# Outline: as §1
# [17] = target: Fuc(a1-3)[Gal(b1-4)]GlcNAc6S; settings: glycan notation: IUPAC condensed, linker removed; mutation: N224Q
# Outline: as §1
# Fuc(a1-4)GlcNAc = settings: glycan notation: IUPAC condensed, linker removed; mutation: N224Q
# Outline: as §1
# Fuc(b1-3)GlcNAc = settings: glycan notation: IUPAC condensed, linker removed; mutation: N224Q
# Outline: as §1
# [18] = target: Gal(b1-3)GalNAc(a1-3)[Fuc(a1-2)]Gal(b1-4)Glc; settings: glycan notation: IUPAC condensed, linker removed; mutation: N224Q
# Outline: as §1
# [19] = target: Gal(b1-3)GlcNAc(b1-2)[Gal(b1-3)GlcNAc(b1-6)]Man(a1-6)[Gal(b1-3)GlcNAc(b1-2)Man(a1-3)]Man(b1-4)GlcNAc(b1-4)GlcNAc; settings: glycan notation: IUPAC condensed, linker removed; mutation: N224Q
# Outline: as §1
# [20] = target: Gal(b1-3)GlcNAc(b1-6)Gal(b1-4)GlcNAc; settings: glycan notation: IUPAC condensed, linker removed; mutation: N224Q
# Outline: as §1
# Gal(b1-3)GlcNAc6S = settings: glycan notation: IUPAC condensed, linker removed; mutation: N224Q
# Outline: as §1
# Gal(b1-4)GlcNAc = settings: glycan notation: IUPAC condensed, linker removed; mutation: N224Q
# Outline: as §1
# [21] = target: Gal(b1-4)GlcNAc(b1-2)Man(a1-3)[Gal(b1-4)GlcNAc(b1-2)Man(a1-6)]Man(b1-4)GlcNAc(b1-4)GlcNAc; settings: glycan notation: IUPAC condensed, linker removed; mutation: N224Q
# Outline: as §1
# [22] = target: Gal(b1-4)GlcNAc(b1-2)Man(a1-3)[Gal(b1-4)GlcNAc(b1-2)Man(a1-6)]Man(b1-4)GlcNAc(b1-4)[Fuc(a1-6)]GlcNAc; settings: glycan notation: IUPAC condensed, linker removed; mutation: N224Q
# Outline: as §1
# Fuc(a1-2)Gal(b1-3)GalNAc = settings: glycan notation: IUPAC condensed, linker removed; mutation: H213R,G256S
# Outline: as §1
# [23] = target: Fuc(a1-2)[GalNAc(a1-3)]Gal(b1-4)[Fuc(a1-3)]GlcNAc; settings: glycan notation: IUPAC condensed, linker removed; mutation: H213R,G256S
# Outline: as §1
# [24] = target: Fuc(a1-3)[Gal(b1-4)]GlcNAc(b1-4)Gal(b1-4)[Fuc(a1-3)]GlcNAc; settings: glycan notation: IUPAC condensed, linker removed; mutation: H213R,G256S
# Outline: as §1
# Gal(a1-4)Gal(b1-4)Glc = settings: glycan notation: IUPAC condensed, linker removed; mutation: H213R,G256S
# Outline: as §1
# Gal(a1-4)GlcNAc = settings: glycan notation: IUPAC condensed, linker removed; mutation: H213R,G256S
# Outline: as §1
# Gal3S(b1-3)GalNAc = settings: glycan notation: IUPAC condensed, linker removed; mutation: H213R,G256S
# Outline: as §1
# [25] = target: Gal3S(b1-4)[Fuc(a1-3)]Glc; settings: glycan notation: IUPAC condensed, linker removed; mutation: H213R,G256S
# Outline: as §1
# Gal3S6S(b1-4)GlcNAc6S = settings: glycan notation: IUPAC condensed, linker removed; mutation: H213R,G256S
# Outline: as §1
# Gal6S(b1-4)Glc6S = settings: glycan notation: IUPAC condensed, linker removed; mutation: H213R,G256S
# Outline: as §1
# Glc(b1-6)Glc = settings: glycan notation: IUPAC condensed, linker removed; mutation: H213R,G256S
# Outline: as §1
# Kdn(a2-3)Gal(b1-4)GlcNAc = settings: glycan notation: IUPAC condensed, linker removed; mutation: H213R,G256S
# Outline: as §1
# [26] = target: Man(a1-2)Man(a1-3)[Man(a1-2)Man(a1-6)]Man(a1-6)[Man(a1-2)Man(a1-2)Man(a1-3)]Man(b1-4)GlcNAc(b1-4)GlcNAc; settings: glycan notation: IUPAC condensed, linker removed; mutation: H213R,G256S
# Outline: as §1
# [27] = target: Neu5Ac(a2-3)Gal(b1-3)GalNAc; settings: glycan notation: IUPAC condensed, linker removed; mutation: H213R,G256S
# Outline: as §1
# [28] = target: Neu5Ac(a2-3)Gal(b1-3)[Neu5Ac(a2-3)Gal(b1-4)]GlcNAc; settings: glycan notation: IUPAC condensed, linker removed; mutation: H213R,G256S
# Outline: as §1
# [29] = target: Neu5Ac(a2-3)Gal(b1-4)[Fuc(a1-3)]GlcNAc(b1-3)Gal(b1-4)GlcNAc; settings: glycan notation: IUPAC condensed, linker removed; mutation: H213R,G256S
# Outline: as §1
# [30] = target: Neu5Ac(a2-6)Gal(b1-4)GlcNAc6S; settings: glycan notation: IUPAC condensed, linker removed; mutation: H213R,G256S
# Outline: as §1
# [31] = target: Neu5Gc(a2-3)Gal(b1-4)GlcNAc; settings: glycan notation: IUPAC condensed, linker removed; mutation: H213R,G256S
# Outline: as §1
binder,measurement,setting,value
B1,glycan array binding signal (z-score),Fuc(a1-2)Gal; mutation: N224Q,4.67
same,glycan array binding signal (z-score),[1],-0.263
same,glycan array binding signal (z-score),[2],0.006
same,glycan array binding signal (z-score),Fuc(a1-2)Gal(b1-4)Glc6S; mutation: N224Q,2.29
same,glycan array binding signal (z-score),[3],6.34
same,glycan array binding signal (z-score),[4],3.69
same,glycan array binding signal (z-score),[5],3.57
same,glycan array binding signal (z-score),[6]; mutation: N224Q,3.95
same,glycan array binding signal (z-score),Fuc(a1-2)Gal6S(b1-4)Glc,3.32
same,glycan array binding signal (z-score),[7],-0.285
same,glycan array binding signal (z-score),[8],-0.153
same,glycan array binding signal (z-score),[9],5.8
same,glycan array binding signal (z-score),[10],0.989
same,glycan array binding signal (z-score),[11],-0.309
same,glycan array binding signal (z-score),[12],-0.32
same,glycan array binding signal (z-score),[13],5.38
same,glycan array binding signal (z-score),Fuc(a1-3)GlcNAc; mutation: N224Q,3.92
same,glycan array binding signal (z-score),[14],-0.29
same,glycan array binding signal (z-score),[15],1.96
same,glycan array binding signal (z-score),[16],0.019
same,glycan array binding signal (z-score),[17],-0.274
same,glycan array binding signal (z-score),Fuc(a1-4)GlcNAc,6.22
same,glycan array binding signal (z-score),Fuc(b1-3)GlcNAc,4.57
same,glycan array binding signal (z-score),[18],-0.303
same,glycan array binding signal (z-score),[19],-0.296
same,glycan array binding signal (z-score),[20],-0.317
same,glycan array binding signal (z-score),Gal(b1-3)GlcNAc6S,-0.309
same,glycan array binding signal (z-score),Gal(b1-4)GlcNAc,-0.324
same,glycan array binding signal (z-score),[21],-0.316
same,glycan array binding signal (z-score),[22],-0.216
B2,glycan array binding signal (z-score),"Fuc(a1-2)Gal; mutation: H213R,G256S",0.42
same,glycan array binding signal (z-score),Fuc(a1-2)Gal(b1-3)GalNAc,0.764
same,glycan array binding signal (z-score),"Fuc(a1-2)Gal(b1-4)Glc6S; mutation: H213R,G256S",0.623
same,glycan array binding signal (z-score),"[6]; mutation: H213R,G256S",1.02
same,glycan array binding signal (z-score),[23],-0.361
same,glycan array binding signal (z-score),"Fuc(a1-3)GlcNAc; mutation: H213R,G256S",-0.166
same,glycan array binding signal (z-score),[24],0.007
same,glycan array binding signal (z-score),Gal(a1-4)Gal(b1-4)Glc,-0.15
same,glycan array binding signal (z-score),Gal(a1-4)GlcNAc,0.434
same,glycan array binding signal (z-score),Gal3S(b1-3)GalNAc,-0.308
same,glycan array binding signal (z-score),[25],-0.106
same,glycan array binding signal (z-score),Gal3S6S(b1-4)GlcNAc6S,1.06
same,glycan array binding signal (z-score),Gal6S(b1-4)Glc6S,0.798
same,glycan array binding signal (z-score),Glc(b1-6)Glc,-0.561
same,glycan array binding signal (z-score),Kdn(a2-3)Gal(b1-4)GlcNAc,-0.386
same,glycan array binding signal (z-score),[26],0.376
same,glycan array binding signal (z-score),[27],-0.283
same,glycan array binding signal (z-score),[28],-0.301
same,glycan array binding signal (z-score),[29],0.869
same,glycan array binding signal (z-score),[30],-0.002
same,glycan array binding signal (z-score),[31],0.062
